Experimental data from the supplement of paper PMC6805474.

Tested on: Schistosoma mansoni schistosomula (LE)
Experiment: XTT viability relative to DMSO control; higher = more viable (less active)
Conditions: 72 h; 10 µM
Method: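 XTT/PMS was then added for a further 24 h (72 h total) and A450 was read. % viability = (sample - heat-killed control)/(DMSO control - heat-killed control) x 100, from duplicate wells in two independent experiments.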

How did the XTT viability turn out when `O=C(N[C@H](Cc1ccccc1)C(=O)Nc1ccccc1N1CCOCC1)c1cccs1` was run?
Its XTT viability is 129%.

`CCc1nc2ccc(Cl)cn2c1C(=O)NCc1ccc(N2CCC(c3ccc(OC(F)(F)F)cc3)CC2)cc1` was tested. Which XTT viability did it give?
The XTT viability was 66.8%.

For `O=C(NCc1ccco1)N1CCN(Cc2ccc(Cl)s2)CC1`, which XTT viability is on record?
Its XTT viability is 93.6%.

With `CN1CCN(c2cc(-c3ccc(F)cc3)nc(-c3ccncc3)n2)CC1` as the molecule, how does the XTT viability read?
The XTT viability was 63%.

Which XTT viability does the source give for `CCn1cnc2c(Nc3cc(F)cc(F)c3)nc(C#N)nc21` here?
The XTT viability was 97.7%.

`O=C(CN1CCOCC1)Nc1ccc2ncnc(Nc3ccc(OCc4cccc(F)c4)c(Cl)c3)c2c1` was tested. Which XTT viability did it give?
Its XTT viability is 125%.

For `Cc1ccccc1CN1CCC(O)(c2ccc(Cl)c(C(F)(F)F)c2)CC1`, which XTT viability is on record?
The XTT viability was 71.1%.

How did the XTT viability turn out when `COC(=O)c1c(NC(=O)c2c(F)c(F)c(F)c(F)c2F)sc2c1CCCCC2` was run?
Its XTT viability is 0.615%.

How did the XTT viability turn out when `Nc1nccc2ccc(Oc3ccncc3)cc12` was run?
Its XTT viability is 152%.

How did the XTT viability turn out when `CC[P](CC)(CC)=[Au][S][C@H]1O[C@@H](COC(C)=O)[C@H](OC(C)=O)[C@@H](OC(C)=O)[C@@H]1OC(C)=O` was run?
The XTT viability was 203%.

How did the XTT viability turn out when `COc1ccc(C2(C(=O)Nc3ccc(Br)cc3)CCCC2)cc1` was run?
The XTT viability was 91%.

Which XTT viability does the source give for `CN1CCC(c2cc(-c3ccncc3)c(-c3ccc(F)cc3)[nH]2)CC1` here?
Its XTT viability is 94.6%.

Which XTT viability does the source give for `Brc1c(-c2ccc3c(c2)OCO3)nc2ncccn12` here?
Its XTT viability is 99.9%.

For `O=C1Nc2ccc(Br)cc2C12NCCc1c2[nH]c2ccccc12` (stereo not given), which XTT viability is on record?
Its XTT viability is 109%.

`CCCCCCCCCCCCCCCCOP(=O)([O-])OCC[N+](C)(C)C` was tested. Which XTT viability did it give?
Its XTT viability is 127%.

For `Cc1cc(Nc2ccncc2)n2nc(C)c(-c3ccccc3Cl)c2n1`, which XTT viability is on record?
Its XTT viability is 64.9%.

How did the XTT viability turn out when `Cc1cc(NCCc2ccccc2)nc(NC(=N)Nc2ccc(Cl)cc2)n1` was run?
The XTT viability was 8.5%.

For `CC(=O)NCC1CN(c2ccc(-c3ccc(CO)cc3)c(F)c2)C(=O)O1` (stereo not given), which XTT viability is on record?
Its XTT viability is 138%.

`O=C(c1cc2ccccc2o1)N1CCN(Cc2ccc3c(c2)OCO3)CC1` was tested. Which XTT viability did it give?
The XTT viability was 110%.

Which XTT viability does the source give for `Cc1cccc(Cn2ccc(NC(=O)c3ccc4c(c3)OCO4)n2)c1` here?
The XTT viability was 93.2%.

With `CCOc1ccc2cc(-c3nn(CC4CCN(C)CC4)c4ncnc(N)c34)ccc2c1` as the molecule, how does the XTT viability read?
The XTT viability was 44.3%.

How did the XTT viability turn out when `CCNC(=O)C(C)Nc1nc(-c2cccnc2)nc2sc(C)c(C)c12` (stereo not given) was run?
Its XTT viability is 81.9%.

`Clc1ccc(CN2CCN(C3=NCCN3)CC2)cc1Cl` was tested. Which XTT viability did it give?
The XTT viability was 81.9%.

With `Cc1cc(C)c2cc(C(=O)NC3CCCCCCC3)[nH]c2c1` as the molecule, how does the XTT viability read?
The XTT viability was 124%.

How did the XTT viability turn out when `N=C(N)c1ccc(-c2cc(-c3ccccc3)on2)cc1` was run?
Its XTT viability is 91.6%.

With `Cc1ccc(NC(=O)c2cc(S(=O)(=O)NC(C)(C)C)ccc2C)nc1` as the molecule, how does the XTT viability read?
The XTT viability was 90.2%.

With `CC(C)(C)n1nc(-c2ccccc2)c2c(N)ncnc21` as the molecule, how does the XTT viability read?
Its XTT viability is 106%.

For `Clc1ccc(CCNc2cc(-c3ccccc3)nc3ncnn23)cc1`, which XTT viability is on record?
Its XTT viability is 83.9%.

How did the XTT viability turn out when `Cc1[nH]c2cc(F)cc(F)c2c(=O)c1-c1ccc(Oc2ccc(OC(F)(F)F)cc2)cc1` was run?
The XTT viability was 74.6%.

With `NCCN(C(=O)c1ccc(Cl)cc1Cl)c1ccc(OCc2ccc(Cl)cc2)cc1` as the molecule, how does the XTT viability read?
Its XTT viability is 22.7%.

Which XTT viability does the source give for `c1ccc(Oc2ccc(-c3cncc(-c4ccc5[nH]ccc5c4)n3)cc2)cc1` here?
The XTT viability was 3.06%.

`CC(C)(C)c1ccc(N[C@@H]2CCCC[C@H]2NC(=O)c2ccco2)cc1` was tested. Which XTT viability did it give?
Its XTT viability is 117%.

For `COc1ccc(N(CCc2cccc(C)n2)C(=O)C2CCCCC2)cc1`, which XTT viability is on record?
The XTT viability was 88.7%.

Which XTT viability does the source give for `CCCn1c(NC(=O)c2ccc3ccccc3n2)nc2ccccc21` here?
The XTT viability was 5.68%.

`CCc1ccc(S(=O)(=O)Nc2cc(CN3CCN(CCC(C)C)CC3)ccc2C)cc1` was tested. Which XTT viability did it give?
Its XTT viability is 85.8%.

`Cc1cc(OCC(=O)Nc2ccc(C(C)C)cc2)n(C)c(=O)c1C#N` was tested. Which XTT viability did it give?
Its XTT viability is 82.3%.

How did the XTT viability turn out when `CNc1nnc(Sc2cnn(-c3ccccc3)c(=O)c2Cl)s1` was run?
Its XTT viability is -5.83%.

For `O=C(Nc1cccc(Cl)c1)c1cnc(N2CCN(c3ccncc3)CC2)c(Cl)c1`, which XTT viability is on record?
Its XTT viability is 3.67%.

Which XTT viability does the source give for `Cc1ccc(S(=O)(=O)N2CCN(C(=O)c3cc(-c4ccccc4)[nH]n3)CC2)cc1` here?
Its XTT viability is 82.6%.

For `Cc1cc(Cl)ccc1NC(=O)CCc1ccc(S(=O)(=O)NCC(C)C)cc1`, which XTT viability is on record?
The XTT viability was 107%.
